This note sets out measurements from the supplement of paper PMC6555819.

The subject of one assay is PPARg:RXRa 270nM:90nM, anti-RXR (NR concentration 270 nM, RXRa partner concentration 90 nM). The experiment in a line: PBM binding z-score (relative to random genomic background probes); higher = stronger binding; sequences stand for … in GC…GCGATTGACAGCGTAGAATGAAGG
In short, it runs like this: (§1)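 On custom Agilent 4×180K arrays, double-stranded probes with 34-nt variable regions carried direct-repeat seeds, single-nucleotide variants, half-site ablations or random human genomic background. Ligand-free nuclear receptor dimers were applied for 1 h, and binding was read with antibodies against each partner (one per run). Binding z-scores come from regression-normalized fluorescence, with the random background probes as reference.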
Regarding CCCACTGGGGCATAAGGTTACCATAAGCCAGCCC, the PBM binding z-score amounted to 4.26.

In turn, GCTTACGGGTCAAACGTTATAGCATGAATAGAAT returned a PBM binding z-score of 6.15.

TCTCGGATGACACGAAGGTCAGAGCTTTCCAGAG returned a PBM binding z-score of 2.21.

For ATCTCTAGGTAAAATTTCAGTGAATCCCGAGGAT, the PBM binding z-score was found to be 0.563.

Sequence CATACAGGGTCAGCTAGGCGAGAGTAGGGACGGC displayed a PBM binding z-score of 2.91.

The sequence GAAACGAGGGCAAGTTGATAGCAGAGTTTGATGG yielded a PBM binding z-score of 1.76.

In the case of GCATATAGGTAATACAAGGTGAAAATCCGATTGT, the PBM binding z-score is 1.09.

For the sequence CCTAGTTGGTCAGGAGGTCAGACACCGGATATGA, the PBM binding z-score is 2.35.

The sequence CCTTACGGCTCACGAGGTTATAGCACGACGAGCG registered a PBM binding z-score of 0.128.

Consider CCTCGGAGGAGAACAGGAGGTCAGAGCTGCCAGA, for which the PBM binding z-score worked out at 0.0579.

For the sequence TAGCCTTGGTCATGCGGGCCAGTATAGTGTCGGC, the PBM binding z-score is -0.768.

As to AGAATGAGTTTACCAAAGATCAGGGAAACGCTTG, the PBM binding z-score amounted to 0.55.

As for ACTCGGAGGACAAAGGTCTGAGCTACGCCAGTGA, the PBM binding z-score was 3.29.

The sequence TTACCAAGGGGAAAGGTCGTTGATGCACGCCTTG registered a PBM binding z-score of 6.57.

Turning to CCTACTGGGCCACGAATGGTCATTGATTCAGTGA, the PBM binding z-score was determined as 1.19.

Consider CGTCAAAGTTCAACTAAGGAAACGTAAAGCACGC, for which the PBM binding z-score was found to be 5.68.

The sequence TCTTGTAGATCAAGGAGGTTAAGAAAGCCTGAGT showed a PBM binding z-score of 1.44.

As for AATACAGGGTCACTAGGACAGAGTAGGTACGAAT, the PBM binding z-score turned out to be 6.39.

Sequence GTTCGGAGGACAAGGTCAGAGCTTTGTCCGTAGA showed a PBM binding z-score of 1.29.

The sequence TGAATGAGGTTAAAGATCAGGTAACGTGGCGTCG gave a PBM binding z-score of 5.96.

Turning to AATACAGGGTCACTAGGCCAGATTAGGTACGAAT, the PBM binding z-score came out at 6.39.

The sequence GCAGACAGGTGTAACGCAGGTAACTCAGGGTGGC showed a PBM binding z-score of -0.525.

For the sequence CTACCAAGGTGAACAAGGTCGCTGATTACTATTC, the PBM binding z-score is 1.36.

CTTAGCAGGCCAGGGTCACTCAAGCATTTCGCTT: the PBM binding z-score came out at 1.93.

CCTACTGAGCCATTCAGAGGTCATTGATCATATG had a PBM binding z-score of 1.84.

Turning to GGAAAGAGGGCAAGTTGATAGCAGAGTTTGATGG, the PBM binding z-score came to 1.59.

For ATCTCTAGGTAACAAGTTCAGTGGAAGAGAGGAC, the PBM binding z-score worked out at 1.79.

Sequence TCTCGGCGGACACGAAAGGTCAGAGCTCGACATC came in with a PBM binding z-score of 1.69.

In the case of CCTTACTGGTCACTGACAGGTTATAGCATTTGGA, the PBM binding z-score came to 0.384.

For CGACCAAGGTCAGCAGGTCAGTGAAAGCGACGTG, the PBM binding z-score came to 4.43.

Regarding TCTTGTAGATCAACAGAGGTTAAGAAAGTGCGCT, the PBM binding z-score came to 1.64.

Sequence CCTAGTTGGTCAAGGTCACACTCGCTATAGGTAC displayed a PBM binding z-score of 3.32.

Take CAAACTAGGTCAAGAGATCAAAGTCCGCTTCCCG: the PBM binding z-score is 6.89.

CTACTAAGGTGAACAAGGTCGTTGATTACTATTC had a PBM binding z-score of 1.99.

Take CGTCCAAGGTCAAGGCCAGTGAAAGAGACTCGAA: the PBM binding z-score is 5.05.

As to ATCTCTGGGTAAGACTCAGTTCAGTGAAGAACGC, the PBM binding z-score was found to be 0.276.

GCTAGTTGGTCAGTAAAAGGACACACACCGGTCG: the PBM binding z-score was 0.282.

For the sequence CCGACTGGGCCAAAAAGGTCATTGATGCCGATAA, the PBM binding z-score was found to be 3.47.

In turn, TAGCCTAGGTCATTCAGGGGCCAGGATAGAAAGC registered a PBM binding z-score of 2.42.

The sequence GCGACTGGGGCAGCAGCAGGTTACCATAACTTAA registered a PBM binding z-score of -0.0757.

A further assay concerns PPARg:RXRa 30nM:10nM, anti-RXR (NR concentration 30 nM, RXRa partner concentration 10 nM). Described as above. In short, it runs like this:
as §1
Regarding CCCACTGGGGCATAAGGTTACCATAAGCCAGCCC, the PBM binding z-score was 1.73.

GCTTACGGGTCAAACGTTATAGCATGAATAGAAT: the PBM binding z-score is 2.96.

On to TCTCGGATGACACGAAGGTCAGAGCTTTCCAGAG, for which the PBM binding z-score came to 2.77.

Turning to ATCTCTAGGTAAAATTTCAGTGAATCCCGAGGAT, the PBM binding z-score was found to be 0.504.

In the case of CATACAGGGTCAGCTAGGCGAGAGTAGGGACGGC, the PBM binding z-score stood at 0.767.

GAAACGAGGGCAAGTTGATAGCAGAGTTTGATGG yielded a PBM binding z-score of 0.251.

GCATATAGGTAATACAAGGTGAAAATCCGATTGT displayed a PBM binding z-score of 0.599.

CCTAGTTGGTCAGGAGGTCAGACACCGGATATGA: the PBM binding z-score is 0.691.

Sequence CCTTACGGCTCACGAGGTTATAGCACGACGAGCG displayed a PBM binding z-score of -0.0191.

CCTCGGAGGAGAACAGGAGGTCAGAGCTGCCAGA showed a PBM binding z-score of -0.552.

Regarding TAGCCTTGGTCATGCGGGCCAGTATAGTGTCGGC, the PBM binding z-score is -0.886.

Take AGAATGAGTTTACCAAAGATCAGGGAAACGCTTG: the PBM binding z-score is 0.448.

For the sequence ACTCGGAGGACAAAGGTCTGAGCTACGCCAGTGA, the PBM binding z-score worked out at 1.06.

As to TTACCAAGGGGAAAGGTCGTTGATGCACGCCTTG, the PBM binding z-score worked out at 4.47.

As for CCTACTGGGCCACGAATGGTCATTGATTCAGTGA, the PBM binding z-score was -0.142.

As for CGTCAAAGTTCAACTAAGGAAACGTAAAGCACGC, the PBM binding z-score came to 2.56.

In turn, TCTTGTAGATCAAGGAGGTTAAGAAAGCCTGAGT gave a PBM binding z-score of 2.7.

AATACAGGGTCACTAGGACAGAGTAGGTACGAAT had a PBM binding z-score of 3.02.

With GTTCGGAGGACAAGGTCAGAGCTTTGTCCGTAGA, the PBM binding z-score was -0.266.

As to TGAATGAGGTTAAAGATCAGGTAACGTGGCGTCG, the PBM binding z-score worked out at 4.89.

AATACAGGGTCACTAGGCCAGATTAGGTACGAAT gave a PBM binding z-score of 3.62.

In the case of GCAGACAGGTGTAACGCAGGTAACTCAGGGTGGC, the PBM binding z-score is -0.773.

CTACCAAGGTGAACAAGGTCGCTGATTACTATTC showed a PBM binding z-score of -0.0103.

The sequence CTTAGCAGGCCAGGGTCACTCAAGCATTTCGCTT displayed a PBM binding z-score of -0.113.

As to CCTACTGAGCCATTCAGAGGTCATTGATCATATG, the PBM binding z-score is 0.239.

On to GGAAAGAGGGCAAGTTGATAGCAGAGTTTGATGG, for which the PBM binding z-score worked out at 0.606.

ATCTCTAGGTAACAAGTTCAGTGGAAGAGAGGAC: the PBM binding z-score is 0.967.

In turn, TCTCGGCGGACACGAAAGGTCAGAGCTCGACATC gave a PBM binding z-score of 1.42.

Consider CCTTACTGGTCACTGACAGGTTATAGCATTTGGA, for which the PBM binding z-score was -0.0661.

Sequence CGACCAAGGTCAGCAGGTCAGTGAAAGCGACGTG registered a PBM binding z-score of 1.12.

The sequence TCTTGTAGATCAACAGAGGTTAAGAAAGTGCGCT gave a PBM binding z-score of 2.33.

Consider CCTAGTTGGTCAAGGTCACACTCGCTATAGGTAC, for which the PBM binding z-score was found to be 1.24.

Take CAAACTAGGTCAAGAGATCAAAGTCCGCTTCCCG: the PBM binding z-score was determined as 4.87.

In turn, CTACTAAGGTGAACAAGGTCGTTGATTACTATTC had a PBM binding z-score of 0.156.

The sequence CGTCCAAGGTCAAGGCCAGTGAAAGAGACTCGAA had a PBM binding z-score of 1.48.

ATCTCTGGGTAAGACTCAGTTCAGTGAAGAACGC: the PBM binding z-score was 0.108.

Turning to GCTAGTTGGTCAGTAAAAGGACACACACCGGTCG, the PBM binding z-score is -0.0614.

In the case of CCGACTGGGCCAAAAAGGTCATTGATGCCGATAA, the PBM binding z-score was determined as 0.713.

TAGCCTAGGTCATTCAGGGGCCAGGATAGAAAGC: the PBM binding z-score is 0.232.

Regarding GCGACTGGGGCAGCAGCAGGTTACCATAACTTAA, the PBM binding z-score is -0.451.
